Source: PubChem BioAssay
Active and inactive are the calls of the source.

Tests used:
[1] = biological target: Albumin (Bos taurus) (UniProt P02769); assay: bovine serum albumin binders on microarray, profiling panel, artefact control for SMM control protein annotation, biochemical, small-molecule microarray, Alexa647 label, 635/667 nm fluorescence (AID 1118); details: BSA-A647 binding, fluorescence 635 nm, higher = more signal;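 also: score merges 667 nm emission intensity and signal-to-noise per printed compound spot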
Sequence of Albumin (Bos taurus) (P02769 whole entry, looked up): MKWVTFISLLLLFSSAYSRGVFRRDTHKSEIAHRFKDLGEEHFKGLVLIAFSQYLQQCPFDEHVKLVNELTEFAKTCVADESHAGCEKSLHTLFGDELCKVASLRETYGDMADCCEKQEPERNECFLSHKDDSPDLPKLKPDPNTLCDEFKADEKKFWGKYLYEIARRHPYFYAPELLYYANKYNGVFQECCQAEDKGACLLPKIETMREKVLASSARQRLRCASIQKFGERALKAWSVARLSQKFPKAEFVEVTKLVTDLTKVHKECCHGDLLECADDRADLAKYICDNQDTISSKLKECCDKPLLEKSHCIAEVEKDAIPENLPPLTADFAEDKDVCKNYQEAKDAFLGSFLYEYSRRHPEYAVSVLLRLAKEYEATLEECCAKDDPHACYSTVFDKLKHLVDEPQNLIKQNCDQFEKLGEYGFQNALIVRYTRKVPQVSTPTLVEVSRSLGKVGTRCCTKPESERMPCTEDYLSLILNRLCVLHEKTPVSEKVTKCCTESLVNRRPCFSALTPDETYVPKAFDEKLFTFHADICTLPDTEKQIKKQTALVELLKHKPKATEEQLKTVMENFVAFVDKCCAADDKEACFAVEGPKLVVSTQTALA

[2] = small-molecule microarray binders of probe aXIP, primary screen, biochemical, NeuroSMM set, 635/667 nm fluorescence (AID 1119); details: higher = more signal, called active from +8 up or from −8 down;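 also: probe is the protein aXip251-270 applied at 1 µg/mL to compound-printed slides; binding of probe to printed compounds measured as 667 nm fluorescence plus signal to noise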
[3] = small-molecule binders of probe aNOTCH3, primary screen, biochemical, small-molecule microarray, 635/667 nm fluorescence (AID 1120); details: higher = more signal;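 also: probe is a biotin-tagged antibody raised against NOTCH3 rather than NOTCH3 protein; score merges spot fluorescence near 667 nm with spot signal to noise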
[4] = small-molecule binders of probe aNOTCH2, primary screen, biochemical, small-molecule microarray, 635/667 nm fluorescence (AID 1121); details: higher = more signal;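 also: score merges feature fluorescence read at 667 nm with its signal to noise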
[5] = biological target: Carbonic anhydrase 2 (Homo sapiens) (UniProt P00918); assay: CAII small-molecule binders, profiling panel, biochemical, small-molecule microarray, Alexa647-labelled CAII (AID 1122); details: CAII-A647 binding fluorescence, higher = more signal
[6] = COS7 lysate on small-molecule microarray, probe aHis, 635 nm (AID 1123); details: COS7 cell lysate, fluorescence, higher = more signal;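 also: z-score combines 667nm fluorescence intensity with signal-to-noise per printed compound spot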
[7] = compound binding in COS7 lysate, probe aLAP1, primary screen, cell lysate, small-molecule microarray (AID 1124); details: probe aLAP1, fluorescence, higher = more signal;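 also: lysate comes from COS7 cells expressing LAP1 and is applied at 0.3 µg/mL; score merges spot fluorescence near 667 nm with signal-to-noise over triplicate slides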
[8] = system: Sam68 (KHDRBS1); assay: Sam68 small-molecule binders, primary screen, biochemical, small-molecule microarray, 635 nm fluorescence (AID 1125); details: small-molecule microarray binding, higher = more signal;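 also: score merges 667 nm channel intensity with signal to noise over triplicate slides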
[9] = system: Chordin-like protein 2 (CHRDL2); assay: CHRDL2 small-molecule binders, primary screen, biochemical, small-molecule microarray, 635 nm fluorescence (AID 1126); details: small-molecule microarray binding, fluorescence 635 nm; higher = more signal;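 also: printed compound slides probed with Chrdl2 protein at 4 µg/mL for 1 h at 4 C; score merges 667 nm emission intensity with signal to noise over three replicate slides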
[10] = biological target: Concanavalin-A (Canavalia ensiformis) (UniProt P02866); assay: ConA small-molecule binders, primary screen, artefact control for SMM control protein annotation, biochemical, small-molecule microarray, Alexa647 label, 635 nm (AID 1127); details: ConA-A647 binding fluorescence, higher = more signal;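 also: z combines 667 nm emission intensity with signal-to-noise across three replicate slides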
Sequence of Concanavalin-A (Canavalia ensiformis) (P02866 whole entry, looked up): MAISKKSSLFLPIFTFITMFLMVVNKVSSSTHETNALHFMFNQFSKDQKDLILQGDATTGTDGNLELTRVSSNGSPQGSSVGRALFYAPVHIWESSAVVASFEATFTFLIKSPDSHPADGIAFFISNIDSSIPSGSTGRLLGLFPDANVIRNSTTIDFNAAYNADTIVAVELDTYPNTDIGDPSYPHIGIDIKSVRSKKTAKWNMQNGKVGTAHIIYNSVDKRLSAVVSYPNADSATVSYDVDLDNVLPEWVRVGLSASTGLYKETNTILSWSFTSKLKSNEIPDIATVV

[11] = anti-His antibody binders, primary screen, artefact control for SMM control protein annotation, biochemical, small-molecule microarray, 635 nm fluorescence (AID 1128); details: anti-His Alexa647 antibody binding, higher = more signal;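 also: score merges feature fluorescence with signal-to-noise for each printed compound spot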
[12] = system: Human papillomavirus type 1a E7 protein (residues 1-88); assay: HPV1a E7 small-molecule binders, primary screen, biochemical, small-molecule microarray, residues 1-88, 635 nm (AID 1129); details: small-molecule microarray binding, fluorescence 635 nm; higher = more signal
[13] = biological target: Focal adhesion kinase 1 (Homo sapiens) (UniProt Q05397); assay: small-molecule microarray binders of FAK, primary screen, biochemical, 635/667 nm fluorescence, BSA, DTT (AID 1130); details: PTK2 binding, 635 nm fluorescence, higher = more signal;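 also: composite of spot emission at 667 nm and signal to noise over triplicate slides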
Sequence of Focal adhesion kinase 1 (Homo sapiens) (Q05397 whole entry, looked up): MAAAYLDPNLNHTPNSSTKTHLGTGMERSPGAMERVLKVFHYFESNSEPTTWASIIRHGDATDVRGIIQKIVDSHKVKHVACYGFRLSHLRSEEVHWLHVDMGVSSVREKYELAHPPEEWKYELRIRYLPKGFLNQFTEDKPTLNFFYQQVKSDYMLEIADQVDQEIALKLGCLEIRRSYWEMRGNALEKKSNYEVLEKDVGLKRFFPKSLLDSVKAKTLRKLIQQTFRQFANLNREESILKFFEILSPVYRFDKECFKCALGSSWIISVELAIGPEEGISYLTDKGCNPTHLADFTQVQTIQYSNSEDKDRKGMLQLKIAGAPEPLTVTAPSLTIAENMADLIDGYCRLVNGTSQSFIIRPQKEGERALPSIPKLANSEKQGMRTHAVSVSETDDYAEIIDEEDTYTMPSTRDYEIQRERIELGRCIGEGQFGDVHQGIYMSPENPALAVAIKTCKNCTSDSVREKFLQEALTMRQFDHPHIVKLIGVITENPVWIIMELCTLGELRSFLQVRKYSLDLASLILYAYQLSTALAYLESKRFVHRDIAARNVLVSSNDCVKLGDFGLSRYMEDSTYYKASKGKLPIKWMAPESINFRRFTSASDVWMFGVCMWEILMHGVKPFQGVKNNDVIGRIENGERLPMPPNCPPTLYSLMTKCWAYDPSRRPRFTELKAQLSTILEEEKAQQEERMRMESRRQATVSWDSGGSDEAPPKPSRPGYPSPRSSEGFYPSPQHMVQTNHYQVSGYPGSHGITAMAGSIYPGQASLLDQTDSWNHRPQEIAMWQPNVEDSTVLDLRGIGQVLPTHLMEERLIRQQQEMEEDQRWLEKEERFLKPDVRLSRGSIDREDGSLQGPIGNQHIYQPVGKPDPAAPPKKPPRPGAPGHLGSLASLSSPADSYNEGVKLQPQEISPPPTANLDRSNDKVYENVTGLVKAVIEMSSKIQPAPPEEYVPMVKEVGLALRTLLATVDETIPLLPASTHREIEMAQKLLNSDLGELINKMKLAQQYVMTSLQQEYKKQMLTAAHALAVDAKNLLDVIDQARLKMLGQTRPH

[14] = system: Fibrinogen (Alexa647-labelled); assay: fibrinogen binders on compound microarrays, profiling panel, artefact control for SMM control-protein annotation, biochemical, small-molecule microarray, 635/667 nm fluorescence (AID 1131); details: fibrinogen-A647 binding fluorescence, higher = more signal;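 also: z-score merges 667 nm fluorescence with per-spot signal-to-noise over triplicate slides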
[15] = biological target: Follistatin (Homo sapiens) (UniProt P19883); assay: follistatin binders on small-molecule microarrays, primary screen, biochemical, small-molecule microarray, 635/667 nm fluorescence (AID 1132); details: FST binding, 635 nm fluorescence, higher = more signal
Sequence of Follistatin (Homo sapiens) (P19883 whole entry, looked up): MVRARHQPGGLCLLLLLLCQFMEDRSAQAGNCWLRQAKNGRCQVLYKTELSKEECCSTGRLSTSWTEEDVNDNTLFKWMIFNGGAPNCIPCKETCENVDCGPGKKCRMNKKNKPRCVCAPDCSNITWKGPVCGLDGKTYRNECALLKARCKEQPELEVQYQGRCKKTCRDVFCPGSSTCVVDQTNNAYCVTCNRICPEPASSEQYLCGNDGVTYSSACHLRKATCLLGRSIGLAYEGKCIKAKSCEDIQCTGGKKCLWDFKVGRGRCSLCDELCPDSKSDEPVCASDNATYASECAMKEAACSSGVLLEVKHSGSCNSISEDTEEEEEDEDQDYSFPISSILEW

[16] = biological target: Fibroblast growth factor 2 (Homo sapiens) (UniProt P09038); assay: FGF2 binders on small-molecule microarrays, primary screen, biochemical, small-molecule microarray, 635/667 nm fluorescence (AID 1133); details: small-molecule microarray binding, FGF2, fluorescence 635/667; higher = more signal
Sequence of Fibroblast growth factor 2 (Homo sapiens) (P09038 whole entry, looked up): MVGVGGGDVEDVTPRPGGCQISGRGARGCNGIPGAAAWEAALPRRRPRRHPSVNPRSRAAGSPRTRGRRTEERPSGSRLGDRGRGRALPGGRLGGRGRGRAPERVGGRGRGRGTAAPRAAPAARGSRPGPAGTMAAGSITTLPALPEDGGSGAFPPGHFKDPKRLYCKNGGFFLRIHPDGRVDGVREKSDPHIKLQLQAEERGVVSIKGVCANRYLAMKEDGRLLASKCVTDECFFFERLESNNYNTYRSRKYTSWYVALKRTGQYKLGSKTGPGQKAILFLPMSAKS

[17] = mitochondrial membrane potential change in A549 cells, profiling panel, cell-based, JC-1 fluorescence, basal, 24 h, 100 nL (AID 1138); details: higher = more signal;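 also: A549 lung adenocarcinoma cells under basal conditions with no added stimulus; test concentration not given here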
[18] = system: Lefty1; assay: Lefty1 binders on small-molecule microarrays, primary screen, biochemical, small-molecule microarray, 635/667 nm fluorescence (AID 1139); details: small-molecule microarray binding, fluorescence 635/667; higher = more signal
[19] = system: wheat germ agglutinin (Triticum aestivum), Alexa647-labelled; assay: wheat germ agglutinin binders on compound microarrays, profiling panel, artefact control for SMM control-protein annotation, biochemical, small-molecule microarray, 635/667 nm fluorescence (AID 1140); details: WGA-A647 binding, 635 nm fluorescence, higher = more signal;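 also: score merges 667 nm feature emission with signal to noise over triplicate slides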
[20] = biological target: Luciferin 4-monooxygenase (Photinus pyralis) (UniProt P08659); assay: firefly luciferase enzyme inhibitors, primary screen, biochemical, luminescence, purified enzyme, 2006 set (AID 1141); details: SteadyGlo luminescence, 30 min, higher = more signal, called active from +8 up or from −8 down;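 also: cell-free assay with purified firefly luciferase at 100 ng per well in PBS; test concentration not given here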
Sequence of Luciferin 4-monooxygenase (Photinus pyralis) (P08659 whole entry, looked up): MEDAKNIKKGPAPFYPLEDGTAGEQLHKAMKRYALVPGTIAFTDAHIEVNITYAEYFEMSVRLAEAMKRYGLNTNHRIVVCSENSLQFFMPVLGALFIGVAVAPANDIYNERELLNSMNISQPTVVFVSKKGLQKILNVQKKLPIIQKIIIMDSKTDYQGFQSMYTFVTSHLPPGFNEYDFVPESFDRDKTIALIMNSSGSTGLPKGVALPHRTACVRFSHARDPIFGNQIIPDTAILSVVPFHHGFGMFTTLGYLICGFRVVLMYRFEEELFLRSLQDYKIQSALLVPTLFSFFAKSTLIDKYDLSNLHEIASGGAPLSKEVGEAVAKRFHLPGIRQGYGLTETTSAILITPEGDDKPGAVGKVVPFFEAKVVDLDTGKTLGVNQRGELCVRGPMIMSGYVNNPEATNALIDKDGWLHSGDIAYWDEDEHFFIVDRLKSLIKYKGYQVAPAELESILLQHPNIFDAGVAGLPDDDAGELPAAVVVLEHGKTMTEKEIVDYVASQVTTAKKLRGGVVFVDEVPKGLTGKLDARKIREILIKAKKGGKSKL

| Compound | composite z-score [1] | composite Z-score [2] | composite z-score [3] | composite z-score [4] | composite z-score [5] | composite z-score [6] | composite z-score [7] | composite z-score [8] | composite z-score [9] | composite z-score [10] | composite z-score [11] | composite z-score [12] | composite z-score [13] | composite z-score [14] | composite z-score [15] | composite z-score [16] | z-score [17] | composite z-score [18] | composite z-score [19] | z-score [20] |
| --- | --- | --- | --- | --- | --- | --- | --- | --- | --- | --- | --- | --- | --- | --- | --- | --- | --- | --- | --- | --- |
| CCCC=C(CCC)[C@@H](NS(=O)(=O)c1cccc2cccnc12)c1ccc(C(=O)OC)cc1 | -0.207 | 0.242 (inactive) | 2.12 | 1.16 | 0.771 | 0.313 | 0.392 | 0.287 | 0.599 | 0.782 | 1.4 | 0.36 | 0.542 | 0.395 | 1.31 | 0.33 | 0.0272 | 0.162 | -0.0663 | 2.48 (inactive) |
| O=C1C2C=CC(C(O)c3cccc4ccccc34)N(Nc3ccccc3)C2C(=O)N1c1ccccc1 (stereo not given) | 0.571 | 0.739 (inactive) | 0.277 | 0.0312 | 0.655 | 2.28 | 1.47 | 0.983 | 0.724 | 0.89 | 2.24 | 1.17 | 1.99 | 0.971 | 1.23 | 0.729 | -0.39 | 0.576 | 0.753 | -1.05 (inactive) |
| C=CCC(OC(C)=O)[C@@H]1[C@@H](N(Cc2cccc3ccccc23)C(=O)Cc2ccc(F)cc2)c2cc(OCCCO)ccc2N1C(=O)Cc1ccc(OC)cc1 (stereo not given in full) | 0.006 | -0.328 (inactive) | -0.0454 | -0.119 | 0.191 | -0.0343 | -0.238 | 0.191 | 0.0157 | 1.03 | -0.241 | -0.0072 | -0.142 | 0.766 | 0.532 | -0.109 | -0.189 | 0.391 | 0.672 | 0.678 (inactive) |
| N#Cc1ccc(NN2C(C(O)c3ccccc3)C=CC3C(=O)N(c4ccccc4)C(=O)C32)cc1 (stereo not given) | 0.801 | 0.151 (inactive) | 0.222 | 0.0288 | 0.809 | 1.97 | 0.191 | 0.0437 | -0.605 | -0.0029 | 0.324 | 0.954 | 0.452 | -0.456 | 0.927 | -0.217 | 1.41 | -0.272 | 0.635 | 0.884 (inactive) |
| C=CC[C@@]1(C(=O)NCC(O)CO)N=C(c2ccc(OCCCO)cc2)O[C@@H]1c1ccccc1 (stereo not given in full) | 0.814 | 1.81 (inactive) | 0.13 | -0.0028 | 0.797 | 3.84 | 0.595 | 1.22 | -0.381 | -0.237 | 1.98 | 0.932 | 0.307 | 0.543 | 1.44 | 1.02 | 1.01 | 0.0457 | 1.27 | -1.31 (inactive) |
| O=C1OCCC=C[C@H]2OC34C=CCN(Cn5nnc6ccccc65)C(=O)[C@H]3N(CCCCCO)C(=O)[C@@H]4C12 (stereo not given in full) | 0.428 | 0.266 (inactive) | -0.193 | -0.114 | 0.87 | 0.121 | 0.686 | -0.464 | -0.579 | -1.55 | 2.73 | -0.476 | 0.0209 | -2.02 | -0.862 | -0.346 | 0.427 | -0.559 | -0.807 | -0.245 (inactive) |
| N#Cc1ccc(NN2C(C(O)c3ccco3)C=CC3C(=O)N(c4ccccc4)C(=O)C32)cc1 (stereo not given) | 0.488 | 0.499 (inactive) | 0.188 | -0.0148 | 0.89 | 1.5 | 0.687 | 0.0163 | 0.111 | 0.458 | 0.716 | -0.0085 | 0.788 | 0.251 | 0.552 | -0.302 | -0.244 | -0.231 | 0.754 | -0.72 (inactive) |
| COC(=O)[C@@]1(Cc2ccccc2N=[N+]=[N-])N=C(c2ccc(OCCCO)cc2)O[C@H]1c1ccccc1 | 0.371 | 0.17 (inactive) | -0.0377 | -0.0563 | 0.593 | 1.28 | 0.156 | 1.16 | -0.608 | 1.11 | 2.23 | 1.13 | 0.771 | 0.422 | 0.465 | 0.19 | -1.26 | 0.138 | 0.0657 | -2.7 (inactive) |
| [N-]=[N+]=Nc1ccccc1[C@H]1OC(c2ccc(OCCCO)cc2)=N[C@@]1(Cc1ccccc1)C(=O)NCc1ccccc1 | 0.713 | 1.76 (inactive) | 0.256 | -0.0714 | 0.497 | 1.46 | 0.112 | 1.31 | 0.125 | 1.02 | 1.29 | 1.2 | 0.425 | 0.997 | 1.15 | 0.291 | 0.361 | 0.362 | 0.415 | -6.55 (inactive) |
